HPGD block: qHTS Assay for Inhibitors of HPGD (15-Hydroxyprostaglandin Dehydrogenase); 15-hydroxyprostaglandin dehydrogenase [NAD(+)] (Homo sapiens), P15428; purified HPGD, NADH fluorescence kinetic, PGE2 substrate; Potency, µM, inactives show at the highest dose activity change, negative = inhibition, actives largely listed as inhibitors; 150,000 tested, 4.3% active; AID 894, 2007; active = well fitted inhibition curve with a large enough effect, not every such curve was filed as active; inconclusive = small, poorly fitted or top-dose-only effect, or another doubt; inactive = no such curve, though single readings can be large or run the other way; note: potency is the fitted concentration of half-maximal effect; % is set by controls: 0 for no effect and ±100 for the full control effect
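NADH formation kinetics: reaction with 30 uM PGE2 and 1 mM NAD+ (final), 20 nM enzyme, Tris-HCl pH 8 with Tween 20, after 15 min compound preincubation at room temperature. Fluorescence change, last versus first of five reads.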
HttQ103 aggreg: qHTS Multiplex Assay to Identify Dual Action Probes in a Cell Model of Huntington: Aggregate Formation (GFP); PC12 HttQ103-GFP aggregates, Acumen cytometry, 40 h; 220,000 tested, 1.1% active; Potency, µM (doses to about 46.1 µM), inactives show at the top dose activity change, negative = inhibition, most hits filed as inhibitors; note: potency is the fitted concentration of half-maximal effect; % is set by controls: 0 for no effect and ±100 for the full control effect; nearly all actives have a fitted effect of over 60% in size
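Multiplexed with ATP-based cell death, this channel scores GFP aggregates in PC12 cells expressing inducible HTTex1-Q103-GFP. Induction used 100 nM tebufenozide; compounds were tested in concentration series.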
ALDH1A1 block: qHTS Assay for Inhibitors of Aldehyde Dehydrogenase 1 (ALDH1A1) | Aldehyde dehydrogenase 1A1 (Homo sapiens), P00352 | 220,000 tested, 7.3% active | Potency, µM (series often up to 75.3 µM), inactives show at the highest dose activity, negative = inhibition, actives largely listed as inhibitors | Purified ALDH1A1, NADH fluorescence, propionaldehyde substrate; active = well fitted inhibition curve with a large enough effect, not every such curve was filed as active; inconclusive = small, poorly fitted or top-dose-only effect, or another doubt; inactive = no such curve, though single readings can be large or run the other way;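 note: potency is the fitted concentration of half-maximal effect; plate controls were no enzyme wells and a reference inhibitor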
Target sequence (P00352 whole entry, looked up): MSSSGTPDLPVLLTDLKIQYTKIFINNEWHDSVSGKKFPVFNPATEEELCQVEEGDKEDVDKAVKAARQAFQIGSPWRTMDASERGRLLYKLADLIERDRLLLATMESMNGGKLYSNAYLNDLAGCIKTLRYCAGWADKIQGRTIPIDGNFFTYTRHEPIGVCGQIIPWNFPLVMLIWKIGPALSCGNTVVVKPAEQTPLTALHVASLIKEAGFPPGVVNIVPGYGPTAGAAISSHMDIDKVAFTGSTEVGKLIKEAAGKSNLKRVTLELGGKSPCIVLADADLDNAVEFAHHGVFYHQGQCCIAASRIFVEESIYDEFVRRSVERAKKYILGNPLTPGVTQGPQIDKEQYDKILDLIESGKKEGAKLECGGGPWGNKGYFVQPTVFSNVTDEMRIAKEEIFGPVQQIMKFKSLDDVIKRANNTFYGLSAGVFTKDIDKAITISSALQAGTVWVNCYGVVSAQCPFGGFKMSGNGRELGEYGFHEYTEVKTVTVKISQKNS
IMPase Li inh: qHTS Assay for Identifying the Cell-Membrane Permeable IMPase Inhibitors: Potentiation with Lithium; CHO-M1 cells, IP1 TR-FRET (IP-One), carbachol + lithium; Potency, µM (titrated, usually from 59.4 µM), without a hit: at the top dose activity, negative = IMPase inhibition, most hits filed as inhibitors; 210,000 tested, 0.35% active;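 note: IP1 builds up when IMPase is blocked and the TR-FRET signal falls; potency is the fitted concentration of half-maximal effect; plate controls were basal vehicle for no effect and high inhibitor control for full effect; nearly all actives have a fitted effect of over 50% in size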
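IP1 accumulation measured by competitive TR-FRET in lysed CHO-M1 cells after 30 min compound exposure at 37C, with a small lithium addition to potentiate weak responses. Hill-equation AC50 from ratio and donor-channel data.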
IMPase cell inh: qHTS Assay for Identifying the Cell-Membrane Permeable IMPase Inhibitors | inhibition (IP1 accumulation), % at 46.1 µM | 120,000 tested, under 10 active | Inositol monophosphatase 1 (Rattus norvegicus), P97697 | CHO-M1 cells, IP1 accumulation, HTRF TR-FRET ratio; active = well fitted curve in the direction sought with a large enough effect in the signal ratio, not every such curve was filed as active; inconclusive = small, poorly fitted or top-dose-only effect, or a change in a side signal; inactive = no such curve, though single readings can be large or run the other way; the % refers to the signal ratio;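 note: cells stimulated with carbachol in lithium chloride buffer; plate controls were DMSO basal wells for no effect and reference inhibitor wells for full effect; higher means more IMPase inhibition seen as more IP1 and lower FRET ratio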
Target sequence (P97697 whole entry, looked up): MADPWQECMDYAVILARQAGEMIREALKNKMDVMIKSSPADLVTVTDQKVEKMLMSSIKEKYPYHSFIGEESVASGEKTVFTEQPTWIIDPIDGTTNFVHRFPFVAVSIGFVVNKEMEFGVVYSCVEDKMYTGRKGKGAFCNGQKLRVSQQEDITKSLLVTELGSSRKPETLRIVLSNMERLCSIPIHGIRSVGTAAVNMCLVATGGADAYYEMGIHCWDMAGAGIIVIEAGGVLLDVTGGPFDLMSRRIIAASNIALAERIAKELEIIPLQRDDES
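Measured: the HTRF emission ratio (665/620 nm) plus the 620 nm donor channel, each fitted to the Hill equation to give AC50. Cells were CHO-M1 given compounds up to 46 uM and a 30 min carbachol stimulation at 37C.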
HTT cytoprotect: qHTS Multiplex Assay to Identify Dual Action Probes in a Cell Model of Huntington: Cytoprotection (ATP); PC12 HTT-Q103 induced, cytoprotection, ATP luminescence, 40 h; Potency, µM (highest dose often 56.4 µM), inactives show cytoprotection (ATP increase), actives largely listed as activators; 230,000 tested, 0.14% active; note: potency is the fitted concentration of half-maximal effect; % of control where 0% means no effect; nearly all actives have a fitted effect of over 45% in size
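PC12 cells stably carrying ecdysone-inducible Htt exon 1 (Q103)–GFP were induced with 100 nM tebufenozide (final) alongside library compounds in a dose series. Cytoprotection was scored as retained ATP by ATPlite luminescence.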
An asterisk follows results filed as active; ? = inconclusive; . = not tested or not shown; [ ] = remark or other dose. In the library only some 9.4% were active in any assay of this set; here they are far more common. Unless noted, calls come from the whole dose curve; as a rule, active = well fitted curve in the direction sought with a large enough effect; inconclusive = small, poorly fitted or top-dose-only effect, or another doubt; inactive = no such curve, though single readings can be large; an effect the other way counts as inactive or inconclusive.

SMILES	HPGD block	HttQ103 aggreg	ALDH1A1 block	IMPase Li inh	IMPase cell inh	HTT cytoprotect
CC(C)Sc1nc2c(c(=O)[nH]c(=O)n2C)n1CC(O)COc1ccccc1 (configuration not stated)	.	-11%	?	9%	.	-14%
COc1cccc(Nc2ncc3nc(CCc4ccccc4)c(=O)n(C[C@H]4CCCO4)c3n2)c1	?	.	25µM*	16%	.	-36%
Cc1nc(-c2ccccc2)sc1C(=O)NN	.	-27%	4.5µM*	-9%	.	5%[10 µM]
CC1(CCc2ccccc2)NC(=S)N(c2ccccc2)N1 (configuration not stated)	40µM*	6%	14%	5%	.	.
COC(=O)C1=C(C(=O)OC)[C@@H]2N(C)c3ccc(OC)cc3[C@@]23C[C@@H](C(=O)OC)N(S(=O)(=O)c2ccc(C#N)cc2)C3=N1	1%	.	4%[13.5 µM]	2%	.	-15%[10 µM]
COc1cccc(CNc2ncn[nH]2)c1OCc1ccc(F)cc1	.	-11%[9.22 µM]	28µM*	7%	.	-5%[10 µM]
CSc1ccc(C(=O)C2CCCN(C(=O)CCCn3cncn3)C2)cc1 (configuration not stated)	.	19%[9.22 µM]	16µM*	4%	.	13%[10 µM]
CCOC(=O)c1c(/N=C/C2=C(O)CCCC2=O)sc2c1CCCC2	.	26%[9.22 µM]	.	.	.	-9%[10 µM]
COc1ccc(/C=N/NS(=O)(=O)c2ccc(F)cc2)cc1COc1cc(F)ccc1[N+](=O)[O-]	.	27%	35µM*	2%	.	.
CC(C)CNS(=O)(=O)c1ccc(CCC(=O)N2CCN(Cc3ccc4c(c3)OCO4)CC2)cc1	-12%	11µM*	-5%	7%	1	-18%[0.074 µM]
Cc1ccccc1S(=O)(=O)N(CC(O)CN1C(=O)NC(C)(C)C1=O)c1ccccc1 (configuration not stated)	.	-10%[9.22 µM]	.	.	.	-1%[10 µM]
O=C(c1cc2sccc2n1Cc1ccccc1)N1CCCc2ccccc21	-11%	?	-11%	30%[38.3 µM]	16	-25%
COc1cccc(C(=O)N2c3ccc(C)cc3C(C)(c3ccccc3)CC2(C)C)c1 (configuration not stated)	.	.	.	.	2	.
CCNC(=S)NNC(=S)NCc1ccccc1	28µM*	2%	-3%	-13%	.	.
CCC1(c2ccc(Cl)cc2)NC(=S)N(c2ccc(C)c(C)c2)N1 (configuration not stated)	.	-1%[9.22 µM]	.	.	.	15%[10 µM]
COc1cccc(C2C(C(N)=O)=C(C)Nc3ncnn32)c1 (configuration not stated)	.	.	.	.	3	.
CC1CCN(c2ncnc3ccccc23)CC1	-12%	22µM*	6%	18%	-3	24%[10 µM]
CCN1C(=O)C(CC(=O)Nc2ccc(OC)cc2)N(CCc2ccccc2F)C1=S (configuration not stated)	.	-3%[9.22 µM]	.	.	.	0%[10 µM]
O=C(O)/C=C/c1coc2ccccc2c1=O	-2%	2%	7%	-7%	.	16%[10 µM]
NCCCCC(N)C(=O)NC(Cc1ccc(O)cc1)C(=O)NC(CCCCN)C(=O)O (configuration not stated)	-19%	.	-8%	-6%	.	.
COc1ccc(Cn2nnnc2C(C(C)C)N2CCN(c3ccccc3OC)CC2)cc1 (configuration not stated)	-8%	-16%	18µM*	27%[38.3 µM]	4	-4%[10 µM]
Cc1cc2c(=O)oc(-c3ccc(F)cc3)nc2s1	.	-13%[9.22 µM]	16µM*	5%	.	-4%[10 µM]
Cc1ccccc1N=C1SC(CC(=O)Nc2ccc3ccccc3c2)C(=O)N1Cc1ccccn1 (configuration not stated)	-12%	-11%	2%	7%	.	-9%[10 µM]
CCCCC(=O)NCc1ccc2c(c1)cc(C)n2C	1.1µM*	9%	-5%	-10%[38.3 µM]	-8	-6%
Oc1ccc(/C(Cc2ccccn2)=N\Nc2ccccc2)c(O)c1	.	-20%	18µM*	15%	.	-18%
SMILES	HPGD block	HttQ103 aggreg	ALDH1A1 block	IMPase Li inh	IMPase cell inh	HTT cytoprotect
Cc1sc(NC(=O)C2CCCCC2C(=O)O)c(C(N)=O)c1-c1ccc(C(C)(C)C)cc1 (configuration not stated)	-17%	-3%	?	-10%[38.3 µM]	-8	-9%
C=C(C)C(=O)NNc1ccccc1	.	12%	22µM*	2%	.	6%[10 µM]
CCS(=O)(=O)Nc1ccc(C2=NN(C(=O)c3ccco3)C(c3cccc(F)c3)C2)cc1 (configuration not stated)	.	-30%	?	0%	.	0%
O=C(CCC1CCCCC1)Nc1ccccc1O	20µM*	10%	?	19%[38.3 µM]	-1	19%[0.074 µM]
CC1=NN(c2ccccc2)C(=O)/C1=C/c1c(O)n(-c2ccc(F)c(Cl)c2)[nH]c1=O	-28%	6%	14µM*	4%	.	-27%[10 µM]
Cn1nc(C(F)(F)F)c(/C=N/OC(=O)c2ccccc2)c1SCc1ccc(Cl)cc1	0%	?	3%	11%[38.3 µM]	?	-89%
S=C(NCc1ccc(Cl)cc1)Nc1ccccc1	18µM*	8%	-6%	-10%	.	.
O=C(NC(=S)Nc1ccc2ncccc2c1)c1ccccc1	.	4%	3.5µM*	?	.	-45%
C=CCn1c(SCC(=O)NC23CC4CC(CC(C4)C2)C3)nc2cc(C(=O)O)ccc2c1=O	.	13%	13µM*	4%	.	4%
O=C(c1cc2c(s1)CCCC2)n1cccn1	16µM*	?	?	18%[38.3 µM]	-21	0%[1.9 µM]
COc1cc(OC)cc(-c2nnc(Sc3ccc(C=O)cc3[N+](=O)[O-])o2)c1	14µM*	-4%	2µM*	-13%[38.3 µM]	-10	0%
O=C(Cc1ccc(Cl)cc1)Nc1ccccc1CO	-5%	-33%	6%	-1%	0	-8%[10 µM]
O=Cc1ccc(OC(=O)c2cccnc2)cc1	.	7%	5µM*	3%	.	-14%[10 µM]
COC(=O)c1ccc(NS(=O)(=O)c2cc(C)ccc2OC)cc1	?	-14%	1%	-2%[38.3 µM]	-7	4%[0.074 µM]

From PubChem BioAssay
